Many of the other results were omitted from the sample, so hits are more common in it than they were.
CtBP-E1A inh – CtBP/E1A binding inhibition; AlphaScreen GST-E1A/His-CtBP binding, 1536-well; stronger effect = lower value; activity change, % (concentration not given with the values); 340,000 compounds, 0.49% hits; AID 651724; in the data active means activity change below about -65%; inconclusive means mostly about -30% to -63%
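AlphaScreen with 125 nM GST-E1A and 125 nM His-CtBP (5X stocks) in Tris pH 8.0, 300 mM NaCl, BSA, Tween 20, TCEP. Compounds preincubated 2 h at 37 deg C, then glutathione donor/nickel acceptor beads added for 1 h at 37 deg C in dark.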
Eya2 inh – Eya2 (human) phosphatase inhibition. O00167. recombinant Eya2, OMFP fluorescence dephosphorylation (OMFP is methylfluorescein phosphate). Potency, µM (doses to about 76.9 µM), for inactives: at the top dose activity, negative = inhibition, most hits filed as inhibitors. 330,000 compounds, 0.006% hits; further: potency means the concentration at half of the fitted maximal effect
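Eya2 (0.2 uM) preincubated 10 min at ambient with compound, then OMFP substrate added at 50 uM; 10 min reaction in 50 mM HEPES pH 7.5, 50 mM NaCl, 5 uM MgCl2, 0.05% BSA, 1 mM DTT. Fluorescence read at Ex 485/Em 525 nm.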
Six1-Eya2 inh – blocks human Six1 binding to Eya2; AlphaScreen GST-Six1/His-Eya2 binding, biochemical; stronger effect = lower value; AID 651725; activity change, % (no concentration beside the values); 360,000 compounds, 0.56% hits; in the data active means activity change below about -65%; inconclusive means mostly about -30% to -63%
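Compounds are tested against tagged Six1 and Eya2 proteins bridged by glutathione donor and nickel acceptor beads; after a one-hour incubation at 37 °C without light, AlphaScreen emission is recorded.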
GALK inhibitor – inhibitors of human galactokinase; AID 1868; P51570; Potency, µM (highest dose often 57.5 µM), for the others: at the top dose activity change, negative = inhibition, hits mostly inhibitors; Purified GALK, Kinase-Glo residual ATP luminescence; 270,000 compounds, 0.007% hits; further: potency means the concentration at half of the fitted maximal effect
Target sequence (P51570 whole entry, looked up): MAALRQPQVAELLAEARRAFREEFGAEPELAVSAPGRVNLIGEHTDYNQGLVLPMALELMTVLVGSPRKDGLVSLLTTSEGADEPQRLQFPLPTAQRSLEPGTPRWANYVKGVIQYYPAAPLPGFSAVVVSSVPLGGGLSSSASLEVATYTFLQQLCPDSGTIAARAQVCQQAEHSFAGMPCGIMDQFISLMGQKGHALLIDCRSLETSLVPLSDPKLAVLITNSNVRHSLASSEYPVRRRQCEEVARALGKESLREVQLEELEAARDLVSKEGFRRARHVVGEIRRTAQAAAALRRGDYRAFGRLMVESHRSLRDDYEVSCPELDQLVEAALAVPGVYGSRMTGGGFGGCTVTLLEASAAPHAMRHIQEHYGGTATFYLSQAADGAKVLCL
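Galactose (100 uM) and ATP (35 uM) were turned over by 5 nM GALK for 1 h at RT. Kinase-Glo Plus then converted the remaining ATP into a luminescent signal.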
KDM4E inh – inhibitors of human JMJD2E histone demethylase | B2RXH2 | JMJD2E catalytic domain, FDH-coupled NADH fluorescence (FDH is formaldehyde dehydrogenase) | Potency, µM (top dose mostly 57.1 µM), for inactives: at the highest dose activity change, negative = inhibition, usual class: inhibitors | 230,000 compounds, 1.6% hits; active means well fitted inhibition curve with a large enough effect, not every such curve was filed as active; inconclusive means small, poorly fitted or top-dose-only effect, or another doubt; inactive means no such curve, though single readings can be large or run the other way;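 further: potency means the concentration at half of the fitted maximal effect; 0% = wells with enzyme and -100% = buffer wells without enzyme; nearly all actives have a fitted effect of over 50% in size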
Anesthetic bind – binds horse apoferritin like a general anesthetic; Potency, µM (top dose mostly 77.5 µM), without a hit: top-dose activity change, negative = displacement, most hits filed as inhibitors; apoferritin/1-aminoanthracene competitive binding, fluorescence; P02791; AID 485281; 350,000 compounds, 0.074% hits; further: potency means the concentration at half of the fitted maximal effect; nearly all actives have a fitted effect of over 20% in size
Target sequence (P02791 2-175 limits assumed): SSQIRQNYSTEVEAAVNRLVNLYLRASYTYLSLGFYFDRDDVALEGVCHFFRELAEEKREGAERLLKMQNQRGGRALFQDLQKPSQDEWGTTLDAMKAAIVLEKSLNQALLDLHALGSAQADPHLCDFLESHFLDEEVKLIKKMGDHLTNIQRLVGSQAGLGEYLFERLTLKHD
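Apoferritin-based anesthetic binding model; compound displacement of fluorescent 1-AMA measured as endpoint fluorescence after 10 minutes at room temperature, scaled to free-ligand and complex controls.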
* marks the source's active call; other numbers are inactive results; ? = inconclusive; · = no result shown; [ ] = dose if it differs, or a comment. Unless noted, the call rests on the fitted dose curve; in most records, active means well fitted curve in the direction sought with a large enough effect; inconclusive means small, poorly fitted or top-dose-only effect, or another doubt; inactive means no such curve, though single readings can be large; an effect the other way counts as inactive or inconclusive. Unless noted, on the % scale 0 is the no-effect control and ±100 the full control effect.

SMILES	CtBP-E1A inh	Eya2 inh	Six1-Eya2 inh	GALK inhibitor	KDM4E inh	Anesthetic bind
O=C/C=C/c1ccc(O)cc1	·	·	·	·	28µM*	-5%
C/C(=N\NC(=O)Cc1csc(N2CCOCC2)n1)c1ccccc1	-1	6%	-3	0%	4%	?
Cc1cc(-c2ccccc2)n2nc(-c3cccc(Br)c3)cc2n1	·	·	·	·	·	2%
COc1cccc(/C=N/NC(=O)NC2CCCCC2)c1O	-11	-5%	-10	-4%	22µM*	-12%
COc1ccc(N/N=C/c2c(C(=O)O)ccc3ccccc23)cc1	-15	13%	?	1%	25µM*	72%
CN(C)c1ccc(N=Nc2ccc3ncccc3c2)cc1	-29	·	?	·	·	·
O=C(NCc1ccc2c(c1)OCO2)c1ccc(N2C(=O)C3CCCCC3C2=O)cc1 (stereo not given)	0	-1%	12	0%	6%	8.9µM*
CC(C)(C)c1ccc(-c2nc(NC(=O)CSc3ncnc4sc5c(c34)CCCC5)ns2)cc1	·	·	·	·	·	7%
Cc1ccc(NC2=C(NC(=O)c3ccccc3)C(=O)c3ccccc3C2=O)cc1Cl	0	-10%	-66*	0%	-24%	?
O=C(CSc1n[nH]c(-c2ccccn2)n1)Nc1ccc(Cl)cc1	-92*	-12%	-91*	-6%	·	5%
Cc1cc(Nc2cccc(C(F)(F)F)c2)nc2ccc(NC(=O)c3cccnc3)cc12	·	·	·	·	·	1%
CN1OC2C(=O)N(c3ccccc3)C(=O)C2C1c1ccc(F)cc1 (stereo not given)	12	9%	5	3%	-5%	32µM*
C/C(=N\NC(=O)c1cccc2ccccc12)c1ccccn1	-92*	-21%	-91*	4%	·	-10%
CN1CC(c2ccccc2)C2(SC(=S)N(Cc3ccco3)C2=O)C12C(=O)Nc1ccccc12 (stereo not given)	-21	11%	-23	0%	-4%	?
CC(CC(=O)Nc1ncc([N+](=O)[O-])s1)c1ccccc1 (stereo not given)	11	?	22	0%	-1%	35µM*
COc1cc([C@@H]2Oc3cc(C4Oc5cc(O)cc(O)c5C(=O)[C@H]4O)ccc3O[C@H]2CO)ccc1O (stereo not given in full)	-13	3%	-1	·	·	·
O=C(O)c1ccc(Cl)c2c1C1C=CCC1C(c1ccccn1)N2 (stereo not given)	·	-5%	·	1%	25µM*	-9%
O=C(CSC(=S)N1CCCC1)N/N=C/c1c(O)[nH]c(=S)[nH]c1=O	-93*	15%	-91*	·	·	·
CCCCCCC#CC1C=CC(OC(C)=O)C(COC(C)=O)O1 (stereo not given)	·	·	·	·	·	1%[15.3 µM]
NC(c1csc(Nc2ncccn2)n1)c1ccccc1Cl (stereo not given)	-66*	·	-68*	·	·	·
O=[N+]([O-])c1ccc(C[n+]2cccc3ccccc32)cc1	-2	3%	0	4%	-15%	-8%
COc1ccc(OC)c(NC(=O)CSc2nn3c(=O)c(C)nnc3s2)c1	-88*	12%	?	3%	·	-4%
COc1cc([N+](=O)[O-])cc(/C=N/NC(=O)c2ccc(C)nc2)c1O	-95*	5%	-88*	0%	14µM*	1%
CC(C)COCc1ccc(O)c2ncccc12	-91*	12%	-79*	7%	20µM*	-12%
O=C(O)c1cccc(NC(=S)N/N=C/c2ccccn2)c1	·	7%	-76*	1%	?	-3%
SMILES	CtBP-E1A inh	Eya2 inh	Six1-Eya2 inh	GALK inhibitor	KDM4E inh	Anesthetic bind
Cc1ccc(OCc2nc(-c3ccccn3)n[nH]2)cc1	-98*	9%	-92*	-2%	?	-23%
COc1ccc(CCn2c(=N)c(C(=O)NCc3ccco3)cc3c(=O)n4ccccc4nc32)cc1OC	·	·	-74*	·	·	·
CCOC(=O)COc1ccc(C(=O)c2ccccc2)c(O)c1	-2	-4%	5	2%	-2%	?
CCC(=O)NC(c1cccc([N+](=O)[O-])c1)c1c(OC(C)=O)ccc2ccccc12 (stereo not given)	-3	-1%	-10	-1%	8%	-3%
CC[n+]1c(C=C2C=C(C)OC(C)=C2)sc2ccccc21	-27	1%	-8	2%	-7%	?
Cc1ccc(Cn2c(=O)n(CCc3ccccc3)c(=O)c3sc4ccccc4c32)cc1	·	·	·	·	·	-2%
Cc1oc2c(C)c3oc(=O)c(CCC(=O)N4CCCCC4)c(C)c3cc2c1C	·	·	·	·	·	49%
Cc1cc(=O)[nH]c(NN=Cc2cc(Br)ccc2O)n1	-94*	·	-89*	·	·	·
O=S(=O)(/N=S1/CC=CCN1S(=O)(=O)c1ccccc1)c1ccccc1 (stereo not given)	0	3%	6	0%	28µM*	-7%
COc1ccc(CCNc2cc(=O)[nH]c(N)n2)cc1	-80*	6%	-69*	-3%	-22%	5%
O=C1NC(=S)S/C1=C\C=C\c1ccc([N+](=O)[O-])o1	?	-6%	?	2%	20µM*	-20%
CCOC(=O)NNc1ccc2nonc2c1[N+](=O)[O-]	?	-8%	?	-1%	6.3µM*	-17%
O=C1c2cccc(O)c2C(=O)c2c(O)cc(CO)cc21	-18	·	-19	·	·	-13%
CCN(CC)c1ccc2nc3ccccc3[n+](CC)c2c1	-75*	?	-67*	-1%	·	?
CCC1=C(OC(=O)N(CC)CC)N2C(=O)OC(=NCCOC)[C@]2(C)[C@H]2C1=CC[C@H]1C(=O)N(CC(=O)OC)C(=O)[C@H]12	·	·	·	·	2%	-1%
Fc1ccc(N=c2ssnc2Cl)c(F)c1	10	5%	-20	5%	?	-15%
COC(=O)N/N=C/c1cc(Br)ccc1O	-1	-1%	-9	-2%	?	4%
O=c1c2ccccc2nc(COc2ccccc2)n1/N=C/c1cc([N+](=O)[O-])ccc1O	-5	5%	-89*	0%	-5%	-13%
c1cc2c3c(cccc3c1)NC1(CCCCCC1)N2	-11	-23%	3	0%	3.5µM*	-8%
COc1cc(O)c2c(c1)oc(=O)c1c3cc(O)c(O)cc3oc21	·	·	·	·	·	71%
O=C(N/N=C/c1cc([N+](=O)[O-])ccc1O)c1cc(-c2ccccc2)nc2ccccc12	-27	4%	?	1%	-7%	-11%

From PubChem BioAssay
